The target of assay [1] is human Endothelin Receptor Type A (ETA), EDNRA (gene 1909) (UniProt P25101). As to the kind of experiment: NVS_GPCR_hETA: NovaScreen (NVS) G Protein-Coupled Receptor Assay for human Endothelin Receptor Type A (ETA) (AID 2283265). An outline of the steps:
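Cell-free radioligand displacement using SH-SY5Y-derived protein, 3 h incubation, filter-based scintillation counting. Primary screen in duplicate at 25 uM; actives then run in concentration-response up to 50 uM; loss of binding fitted versus DMSO.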

In assay [2] the target is human Endothelin Receptor Type B (ETB), EDNRB (gene 1910) (UniProt P24530). The assay is described as follows: NVS_GPCR_hETB: NovaScreen (NVS) G Protein-Coupled Receptor Assay for human Endothelin Receptor Type B (ETB) (AID 2283267). An outline of the steps: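 Human astrocytoma cell membranes; radioligand competitive binding read by filter scintillation counting 4 hours after dosing. Single-concentration duplicate screen at 25 uM, then singleton concentration-response up to 50 uM; loss of signal versus DMSO.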

The target of assay [3] is Muscarinic acetylcholine receptor M1 (Homo sapiens) (UniProt P11229). The assay is described as follows: NVS_GPCR_hM1: NovaScreen (NVS) G Protein-Coupled Receptor Assay for human Muscarinic, M1 Receptor (AID 2283270). An outline of the steps: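 Cell-free radioligand displacement using membrane protein extracted from CHO cells, read by filter-based scintillation counting 1 h after dosing. Loss of bound signal fitted versus DMSO; primary screen single concentration 25 uM in duplicate, actives followed by concentration series.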

The target in assay [4] is human Dopamine Receptor D2 (DRD2), DRD2 (gene 1813) (UniProt P14416). As to the kind of experiment: NVS_GPCR_hDRD2s: NovaScreen (NVS) G Protein-Coupled Receptor Assay for human Dopamine Receptor D2 (DRD2) (AID 2283266). Put shortly:
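Radioligand displacement used human DRD2 membranes extracted from CHO cells and was read by filter-based scintillation counting after 1.5 hours. Primary screening was in duplicate at 25 uM. Loss of signal versus DMSO was fitted, with concentration series in follow-up.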

Assay [5] has as its target D(1A) dopamine receptor (Homo sapiens) (UniProt P21728). As to the kind of experiment: NVS_GPCR_hDRD1: NovaScreen (NVS) G Protein-Coupled Receptor Assay for human Dopamine Receptor D1 (DRD1) (AID 2283269). An outline of the steps:
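Cell-free competition with radioligand, filter-trapped and scintillation-counted 1 h post-dose, using HEK293-derived human D1 preparation. Duplicate single-point testing at 25 uM first, then concentration series for actives; DMSO served as baseline, loss-of-signal scored.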

Assay [6] has as its target Beta-2 adrenergic receptor (Homo sapiens) (UniProt P07550). As to the kind of experiment: NVS_GPCR_hAdrb2: NovaScreen (NVS) G Protein-Coupled Receptor Assay for human Adrenergic, Beta 2 Receptor (Adrb2) (AID 2283261). Put shortly: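 Filter-based radioligand binding using receptor prepared from CHO cells, 1 h incubation, scintillation counting. Primary screen in duplicate at 25 uM, actives retested in concentration series; loss of binding relative to DMSO.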

Assay [7] concerns the target human Adrenergic, Beta 3 Receptor (Adrb3), ADRB3 (gene 155) (UniProt P13945). As to the kind of experiment: NVS_GPCR_hAdrb3: NovaScreen (NVS) G Protein-Coupled Receptor Assay for human Adrenergic, Beta 3 Receptor (Adrb3) (AID 2283262). Put shortly: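 Membranes from SK-N-MC cells pretreated with isoproterenol and 8-bromo-cAMP were used in a radioligand competitive displacement binding assay. Binding was read by filter-based scintillation counting 1 hour after dosing. Primary screening was in duplicate at 25 uM, with concentration series in follow-up.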

The target in assay [8] is human Dopamine Receptor D4.4 (DRD4.4), DRD4 (gene 1815) (UniProt P21917). As to the kind of experiment: NVS_GPCR_hDRD4.4: NovaScreen (NVS) G Protein-Coupled Receptor Assay for human Dopamine Receptor D4.4 (DRD4.4) (AID 2283264). Put shortly: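 Radioligand displacement on human DRD4.4 from CHO-derived membranes, 1 hour incubation, bound counts read by filtration and scintillation. Primary screen in duplicate at 25 uM; actives followed up in concentration series.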

Assay [9] addresses human Histamine 1 Receptor (H1), HRH1 (gene 3269) (UniProt P35367). As to the kind of experiment: NVS_GPCR_hH1: NovaScreen (NVS) G Protein-Coupled Receptor Assay for human Histamine 1 Receptor (H1) (AID 2283268). An outline of the steps:
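Cell-free radioligand displacement at human H1 receptor, 1 h, filter scintillation counting; primary screen 25 uM in duplicate, hits in concentration series; loss of binding fitted vs DMSO.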

Assay [10] concerns the target Type-1 angiotensin II receptor (Homo sapiens) (UniProt P30556). The assay is described as follows: NVS_GPCR_hAT1: NovaScreen (NVS) G Protein-Coupled Receptor Assay for human Angiotensin II receptor type 1 (AT1) (AID 2283263). Put shortly: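 Membranes from KAN-TS cells; radioligand competitive displacement, 3 h, filtration and scintillation counting. Single-point duplicate screen at 25 uM, then concentration-response up to 50 uM for hits; loss of signal fitted versus DMSO.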

The structures appear in SMILES notation. Results filed as inconclusive are left out. Calls of active or inactive are those of the source. The calls were made as follows: active = hit-call score of the fitted dose curve at least 0.9, where 1 is the maximum; inconclusive = response in the unintended direction; inactive = score below 0.9.

The term AC50 denotes the concentration giving half of the maximal activity seen.

Sequence of human Dopamine Receptor D2 (DRD2), DRD2 (gene 1813) (P14416 whole entry, looked up): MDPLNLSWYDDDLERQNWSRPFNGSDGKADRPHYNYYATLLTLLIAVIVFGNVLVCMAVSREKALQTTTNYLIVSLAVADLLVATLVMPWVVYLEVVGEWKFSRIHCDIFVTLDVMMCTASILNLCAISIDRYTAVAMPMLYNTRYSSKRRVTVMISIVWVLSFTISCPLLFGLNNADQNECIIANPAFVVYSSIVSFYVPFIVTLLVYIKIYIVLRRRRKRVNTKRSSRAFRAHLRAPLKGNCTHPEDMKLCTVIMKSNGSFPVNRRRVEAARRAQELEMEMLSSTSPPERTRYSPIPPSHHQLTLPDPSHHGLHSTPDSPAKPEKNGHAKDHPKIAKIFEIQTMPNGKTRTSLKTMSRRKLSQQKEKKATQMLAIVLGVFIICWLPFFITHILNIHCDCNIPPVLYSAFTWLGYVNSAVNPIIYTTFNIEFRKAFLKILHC
Sequence of human Histamine 1 Receptor (H1), HRH1 (gene 3269) (P35367 whole entry, looked up): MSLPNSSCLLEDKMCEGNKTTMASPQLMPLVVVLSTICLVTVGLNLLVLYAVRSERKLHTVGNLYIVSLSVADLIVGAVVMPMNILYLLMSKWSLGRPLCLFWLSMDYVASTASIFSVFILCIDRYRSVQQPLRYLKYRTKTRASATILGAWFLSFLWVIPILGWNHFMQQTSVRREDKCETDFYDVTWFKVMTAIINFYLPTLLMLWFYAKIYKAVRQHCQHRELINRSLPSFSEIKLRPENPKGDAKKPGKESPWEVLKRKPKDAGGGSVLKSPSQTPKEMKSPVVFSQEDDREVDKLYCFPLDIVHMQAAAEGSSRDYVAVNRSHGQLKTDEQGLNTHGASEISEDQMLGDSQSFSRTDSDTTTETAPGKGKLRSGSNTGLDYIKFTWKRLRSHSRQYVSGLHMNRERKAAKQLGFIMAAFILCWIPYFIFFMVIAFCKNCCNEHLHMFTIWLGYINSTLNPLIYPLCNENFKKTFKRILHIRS
Sequence of Muscarinic acetylcholine receptor M1 (Homo sapiens) (P11229 whole entry, looked up): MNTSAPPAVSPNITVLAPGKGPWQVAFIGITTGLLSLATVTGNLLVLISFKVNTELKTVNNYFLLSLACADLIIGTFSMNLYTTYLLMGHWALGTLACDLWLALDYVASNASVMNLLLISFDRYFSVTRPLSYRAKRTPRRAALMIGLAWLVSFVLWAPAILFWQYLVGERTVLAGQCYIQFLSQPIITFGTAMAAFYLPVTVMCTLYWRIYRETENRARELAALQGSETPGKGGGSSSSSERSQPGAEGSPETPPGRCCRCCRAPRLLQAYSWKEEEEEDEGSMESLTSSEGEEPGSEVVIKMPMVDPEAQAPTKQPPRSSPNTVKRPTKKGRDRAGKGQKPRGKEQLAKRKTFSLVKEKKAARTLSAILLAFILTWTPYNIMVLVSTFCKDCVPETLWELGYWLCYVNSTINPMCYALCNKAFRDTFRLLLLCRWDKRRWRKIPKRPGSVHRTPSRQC
Sequence of human Adrenergic, Beta 3 Receptor (Adrb3), ADRB3 (gene 155) (P13945 whole entry, looked up): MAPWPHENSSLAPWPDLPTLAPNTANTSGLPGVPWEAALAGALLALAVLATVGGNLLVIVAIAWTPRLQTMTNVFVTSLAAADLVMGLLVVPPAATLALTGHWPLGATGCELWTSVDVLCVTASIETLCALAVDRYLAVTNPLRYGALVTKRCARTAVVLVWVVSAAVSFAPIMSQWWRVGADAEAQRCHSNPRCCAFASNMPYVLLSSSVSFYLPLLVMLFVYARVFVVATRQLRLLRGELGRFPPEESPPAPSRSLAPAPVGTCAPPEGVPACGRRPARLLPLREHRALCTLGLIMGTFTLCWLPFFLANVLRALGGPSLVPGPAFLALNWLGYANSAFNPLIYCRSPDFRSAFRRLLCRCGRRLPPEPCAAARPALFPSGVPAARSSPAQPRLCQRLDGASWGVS
Sequence of Beta-2 adrenergic receptor (Homo sapiens) (P07550 whole entry, looked up): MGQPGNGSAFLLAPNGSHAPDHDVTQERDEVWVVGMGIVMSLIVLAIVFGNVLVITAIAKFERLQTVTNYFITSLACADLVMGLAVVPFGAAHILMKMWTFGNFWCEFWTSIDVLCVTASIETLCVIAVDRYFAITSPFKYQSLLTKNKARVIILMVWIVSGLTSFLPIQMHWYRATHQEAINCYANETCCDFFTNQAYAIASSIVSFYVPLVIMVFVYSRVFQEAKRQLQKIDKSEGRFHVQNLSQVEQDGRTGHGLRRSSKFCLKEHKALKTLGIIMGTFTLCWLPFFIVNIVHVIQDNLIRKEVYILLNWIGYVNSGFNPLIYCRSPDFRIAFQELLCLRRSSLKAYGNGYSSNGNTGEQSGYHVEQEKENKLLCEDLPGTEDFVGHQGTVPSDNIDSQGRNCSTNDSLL
Sequence of human Dopamine Receptor D4.4 (DRD4.4), DRD4 (gene 1815) (P21917 whole entry, looked up): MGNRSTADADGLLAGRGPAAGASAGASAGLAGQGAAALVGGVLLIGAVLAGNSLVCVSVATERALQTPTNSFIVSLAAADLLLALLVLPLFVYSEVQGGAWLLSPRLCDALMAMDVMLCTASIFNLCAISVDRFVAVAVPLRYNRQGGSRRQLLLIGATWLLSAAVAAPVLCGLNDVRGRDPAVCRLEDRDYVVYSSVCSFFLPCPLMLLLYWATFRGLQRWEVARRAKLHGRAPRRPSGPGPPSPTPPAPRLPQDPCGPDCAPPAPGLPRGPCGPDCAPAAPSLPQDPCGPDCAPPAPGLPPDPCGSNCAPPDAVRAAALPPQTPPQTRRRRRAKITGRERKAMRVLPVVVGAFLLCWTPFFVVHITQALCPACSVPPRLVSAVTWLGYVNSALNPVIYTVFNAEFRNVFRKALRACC
Sequence of human Endothelin Receptor Type A (ETA), EDNRA (gene 1909) (P25101 whole entry, looked up): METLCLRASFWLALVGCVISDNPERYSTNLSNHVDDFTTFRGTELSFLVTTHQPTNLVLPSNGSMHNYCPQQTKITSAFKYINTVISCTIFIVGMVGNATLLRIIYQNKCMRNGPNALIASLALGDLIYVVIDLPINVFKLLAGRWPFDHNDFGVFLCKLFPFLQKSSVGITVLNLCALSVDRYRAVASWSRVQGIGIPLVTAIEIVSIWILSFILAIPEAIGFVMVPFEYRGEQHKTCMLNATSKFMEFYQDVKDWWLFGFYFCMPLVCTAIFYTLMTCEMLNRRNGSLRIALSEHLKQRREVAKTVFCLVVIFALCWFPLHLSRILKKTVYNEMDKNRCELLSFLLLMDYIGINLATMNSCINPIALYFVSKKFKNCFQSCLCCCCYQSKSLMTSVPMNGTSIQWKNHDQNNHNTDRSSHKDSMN
Sequence of D(1A) dopamine receptor (Homo sapiens) (P21728 whole entry, looked up): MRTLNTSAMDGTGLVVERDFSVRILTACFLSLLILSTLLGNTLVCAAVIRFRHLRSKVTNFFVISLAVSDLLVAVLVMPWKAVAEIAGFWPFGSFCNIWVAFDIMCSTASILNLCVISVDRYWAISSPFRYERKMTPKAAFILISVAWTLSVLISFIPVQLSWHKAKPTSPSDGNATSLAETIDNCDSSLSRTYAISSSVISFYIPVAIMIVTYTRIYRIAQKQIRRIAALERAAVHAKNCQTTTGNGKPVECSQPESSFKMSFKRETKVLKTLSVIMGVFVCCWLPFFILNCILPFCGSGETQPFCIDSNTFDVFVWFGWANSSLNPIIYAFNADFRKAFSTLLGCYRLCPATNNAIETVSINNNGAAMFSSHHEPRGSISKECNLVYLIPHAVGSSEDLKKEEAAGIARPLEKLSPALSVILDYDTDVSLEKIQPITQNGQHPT
Sequence of human Endothelin Receptor Type B (ETB), EDNRB (gene 1910) (P24530 whole entry, looked up): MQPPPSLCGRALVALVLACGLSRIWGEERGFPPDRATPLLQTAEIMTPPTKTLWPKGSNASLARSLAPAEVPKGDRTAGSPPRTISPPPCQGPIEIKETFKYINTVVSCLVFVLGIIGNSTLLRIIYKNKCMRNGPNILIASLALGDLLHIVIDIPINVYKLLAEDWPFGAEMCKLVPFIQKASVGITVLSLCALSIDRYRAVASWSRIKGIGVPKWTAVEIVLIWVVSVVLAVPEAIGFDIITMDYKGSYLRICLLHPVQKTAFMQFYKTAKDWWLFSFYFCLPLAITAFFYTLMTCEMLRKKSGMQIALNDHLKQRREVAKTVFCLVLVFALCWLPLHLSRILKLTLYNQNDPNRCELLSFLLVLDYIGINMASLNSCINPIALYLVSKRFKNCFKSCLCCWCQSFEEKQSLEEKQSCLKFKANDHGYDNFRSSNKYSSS
Sequence of Type-1 angiotensin II receptor (Homo sapiens) (P30556 whole entry, looked up): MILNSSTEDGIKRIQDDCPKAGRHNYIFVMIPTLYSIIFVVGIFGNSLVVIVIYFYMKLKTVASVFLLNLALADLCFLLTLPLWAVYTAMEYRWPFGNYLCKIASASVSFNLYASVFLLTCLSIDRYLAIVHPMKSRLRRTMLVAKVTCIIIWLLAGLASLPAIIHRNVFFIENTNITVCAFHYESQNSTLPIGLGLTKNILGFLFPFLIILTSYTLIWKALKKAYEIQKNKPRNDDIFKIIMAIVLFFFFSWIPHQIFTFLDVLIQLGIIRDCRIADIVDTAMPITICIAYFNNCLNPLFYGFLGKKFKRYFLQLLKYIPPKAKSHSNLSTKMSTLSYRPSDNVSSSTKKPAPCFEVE

Consider `CC[C@H](C)C(=O)O[C@H]1C[C@@H](C)C=C2C=C[C@H](C)[C@H](CC[C@@H]3C[C@@H](O)CC(=O)O3)[C@H]21`, for which the outcome in [1] was inactive.

As for `CCCCC(CC)COC(=O)CCCCCCCCC(=O)OCC(CC)CCCC` (centres undefined), the result in [2] was inactive.

With `CC[C@H]1CC[C@H](NCc2cc3c(cc2OC)[C@H]2C[C@H]2C(=O)N3C)[C@H](c2ccccc2)N1`, in assay [3], the AC50 was 1.47 µM (active).

On to `O=C1CCCCCN1`, for which the compound was classed as inactive in [1].

As for `CCC(C)(C)C(=O)O[C@H]1C[C@@H](C)C=C2C=C[C@H](C)[C@H](CC[C@@H]3C[C@@H](O)CC(=O)O3)[C@H]21`, the compound was classed as inactive in assay [4] and in [5].

Turning to `CCOC(=O)COc1ccc2c(c1)CC(NCC(O)c1cccc(Cl)c1)CC2` (centres undefined), the AC50 is 0.0827 µM (active) in assay [6]; 17.9 µM (active) in [7]; 22.9 µM (active) in [8]; 2.33 µM (active) in assay [4]; 20.1 µM (active) in assay [9]; 22.9 µM (active) in assay [5]. Also, the AC50 in [3] is 4.73 µM (active). The result in assay [1] was inactive.

As to `O=P(OC(CCl)CCl)(OC(CCl)CCl)OC(CCl)CCl`, in assay [9], the half-maximal activity concentration (AC50) is 19.8 µM (active). Further, in [5], the outcome was inactive.

For `CC(C)CC(C)(O)C#CC(C)(O)CC(C)C` (centres undefined), the outcome in [7] was inactive.

Turning to `CCCN(C1CCN(C(=O)C2CCNCC2)CC1)[C@@H]1CCc2ccc(OC)cc2C1`, the AC50 in assay [4] was 18.8 µM (active); in [9], 12.1 µM (active); in assay [3] it was 0.00229 µM (active).

For the compound `CCc1cc(SCc2sc(-c3ccc(C(F)(F)F)cc3)nc2CN2CCN(c3ccc(OC)cc3)CC2)ccc1OCC(=O)O`, the result in assay [6] was inactive. The AC50 was 9.64 µM (active) in assay [10]; 6.77 µM (active) in [8]; 4.08 µM (active) in assay [4]; 25 µM (active) in [9]; 11.5 µM (active) in [5].

For `Cn1c(=O)cc(Oc2ccc(F)cc2F)c2cnc(NCC(C)(C)O)nc21`, in [9], the AC50 was 6.95 µM (active).

Regarding `O=c1[nH]c2ccc(S(=O)CCN3CCC(Cc4ccc(F)cc4)CC3)cc2o1` (centres undefined), the AC50 in [8] was 2.51 µM (active); in [4], 13.5 µM (active); in assay [9] it was 0.522 µM (active); in [5], 1.23 µM (active).

For the compound `CCn1nc(Cc2ccccc2)cc1C1CCN(C[C@H]2C[C@H](N(C)[C@@H](C(=O)O)C(C)C)C[C@@H]2c2cccc(F)c2)CC1`, the outcome in [7] and in [4] was inactive.

In the case of `Cc1[nH]cnc1C[C@H]1CCc2c(C)c3ccccc3n2C1=O`, the AC50 in assay [6] was 1.39 µM (active); in assay [8], 18.4 µM (active); in assay [4] it was 0.979 µM (active); in assay [9] it was 4.88 µM (active). Further, the compound was called inactive in [2] and in [3].

The values above are taken from PubChem BioAssay (EPA / NIEHS).
